From ChEMBL document CHEMBL3433997, “St. Jude Leishmania screening dataset” (2016)

Columns and labels:
Format in all cases: functional
[1] = target: Solute carrier family 2, facilitated glucose transporter member 1 (Homo sapiens) (UniProt P11166); assay: ST_JUDE_LEISH: Cytotoxicity at 2uM final concentration against transgenic Leishmania Mexicana promastigotes LmGLUT1 that are glucose transport deficient and complemented with the human glucose transporter GLUT1. Activity is measured by DNA content using SYBR green in vitro
[2] = target: Hexose transporter 1 (Plasmodium falciparum) (UniProt O97467); assay: ST_JUDE_LEISH: Cytotoxicity at 2uM final concentration against transgenic Leishmania Mexicana promastigotes LmPfHT that are glucose transport deficient and complemented with the Plasmodium falciparum hexose transporter. Activity is measured by DNA content using SYBR green in vitro
[3] = target: Glucose transporter (Leishmania mexicana) (UniProt O61059); assay: ST_JUDE_LEISH: Cytotoxicity at 2uM final concentration against transgenic Leishmania Mexicana promastigotes LmGT2 that are glucose transport deficient and complemented with the L. Mexicana glucose transporter 2. Activity is measured by DNA content using SYBR green in vitro

Solute carrier family 2, facilitated glucose transporter member 1 (Homo sapiens), sequence (P11166 whole entry): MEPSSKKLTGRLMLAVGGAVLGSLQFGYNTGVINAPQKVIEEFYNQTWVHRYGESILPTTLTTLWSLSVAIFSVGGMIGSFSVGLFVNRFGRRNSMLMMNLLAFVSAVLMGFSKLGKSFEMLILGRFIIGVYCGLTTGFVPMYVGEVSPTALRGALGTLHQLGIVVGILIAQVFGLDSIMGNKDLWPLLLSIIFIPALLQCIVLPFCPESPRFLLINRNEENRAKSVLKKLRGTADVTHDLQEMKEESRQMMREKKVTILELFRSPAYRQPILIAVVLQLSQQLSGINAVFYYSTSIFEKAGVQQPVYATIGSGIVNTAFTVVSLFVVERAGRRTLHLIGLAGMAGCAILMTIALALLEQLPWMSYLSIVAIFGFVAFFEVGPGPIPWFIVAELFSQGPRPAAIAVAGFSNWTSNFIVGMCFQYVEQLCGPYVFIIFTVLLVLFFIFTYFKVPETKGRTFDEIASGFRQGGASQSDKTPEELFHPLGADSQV

## CCCCC1(NC(=O)[C@@H](Nc2ccc(C#N)c3ccccc23)C2CCCCC2)CCCCC1
[1]
  inhibition: -1.28%
[2]
  inhibition: -0.56%
[3]
  inhibition: -0.93%

## NC(=O)C1CCN(Cc2cccc(-c3ccc(-c4nc5cc(C(F)(F)F)ccc5[nH]4)cc3)c2)CC1
[1]
  inhibition: -1.36%
[2]
  inhibition: -1.5%
[3]
  inhibition: -2.94%

## CN(Cc1ccc(NC(=O)NC2CCN(C(=O)/C=C/c3ccc(Cl)c(Cl)c3)CC2)cc1)C1CCOCC1
[1]
  inhibition: 1.63%
[2]
  inhibition: -3.08%
[3]
  inhibition: 3.44%

## Cc1c(C2CCN(CCCCNC(=O)c3ccc(-c4ccc(C#N)cc4)cc3)CC2)c2ccccc2n1CCO
[1]
  inhibition: 3.84%
[2]
  inhibition: 0.33%
[3]
  inhibition: 3.72%

## CCOc1ccc(Br)cc1/C=C/C(=O)Nc1ccc2c(c1)CCCN(C)C2
[1]
  inhibition: 11.6%
[2]
  inhibition: 10.4%
[3]
  inhibition: 11.8%

## O=C1CCCN1CCCNCc1ccc(-c2ccc(-c3nc4cc(F)ccc4[nH]3)cc2)cc1
[1]
  inhibition: 11.9%
[2]
  inhibition: 13.3%
[3]
  inhibition: 12.3%
